Test results reported in PubChem BioAssay AID588790 (National Center for Advancing Translational Sciences (NCATS), 2011).
Hit rate of the full screen: of about 1,200 compounds, about 85 (7%) were called active. For the sample, actives were picked, then their nearest neighbours and some compounds at random. Unmarked numbers belong to inactive results. Calls follow the shape of the full dose curve.

Target: Beta-2 adrenergic receptor (Homo sapiens) (UniProt P07550)
Assay: qHTS assay of beta-arrestin-biased ligands of beta2-adrenergic receptor: Hit Validation with GloSensor; as to activation: 0% is about no effect
Conditions: W9-Glo22F cells, GloSensor cAMP luminescence, beta2AR agonism; activation: at 46.1 µM (top of the series)
Method in brief: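 W9-Glo22F cells plated and incubated overnight at 37 deg C, 5% CO2, then compounds pinned in. GloSensor reagent added, 10 min at room temperature, luminescence read.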
Potency is read from the fitted curve at half-maximal effect.

Beta-2 adrenergic receptor (Homo sapiens), sequence (P07550 whole entry, looked up): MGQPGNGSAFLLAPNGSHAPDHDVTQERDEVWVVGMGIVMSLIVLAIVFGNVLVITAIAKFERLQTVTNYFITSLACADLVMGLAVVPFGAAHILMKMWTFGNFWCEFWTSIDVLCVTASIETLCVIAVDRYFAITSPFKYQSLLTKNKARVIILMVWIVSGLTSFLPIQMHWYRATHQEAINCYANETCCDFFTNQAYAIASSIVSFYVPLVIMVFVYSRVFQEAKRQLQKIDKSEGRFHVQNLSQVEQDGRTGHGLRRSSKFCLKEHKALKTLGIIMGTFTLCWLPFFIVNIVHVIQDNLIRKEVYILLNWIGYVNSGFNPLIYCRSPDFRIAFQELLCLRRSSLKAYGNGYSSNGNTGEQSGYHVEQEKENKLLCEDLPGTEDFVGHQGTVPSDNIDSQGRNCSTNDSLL

Structure (SMILES) | Potency | activation [%]
Cc1ccc(S(=O)(=O)N(Cc2ccc(Cl)cc2)c2ccccc2C(=O)NCc2ccco2)cc1 |  | -1.01
O=C(COC(=O)c1ccccn1)c1ccc([N+](=O)[O-])cc1 |  | 4.96
CCOc1ccc(/C(CCC(=O)O)=N/NC(=S)NCCc2ccccc2)cc1 |  | 4.8
CCc1ccc(CNc2ccc(O)cc2)cc1 |  | -1.16
CN(C)C(=S)Nc1nc2ccccc2s1 |  | 0.459
O=C(O)C12CC3CC(C1)CC(n1ncc(N4CCN(c5ccccc5)CC4)c(Cl)c1=O)(C3)C2 |  | 0.306
COCCNC(=S)N/N=C(\C)c1ccccc1F | 29.1 µM (active) | 
O=C1NC2(C=Cc3c(ccc4ccccc34)O2)Oc2ccccc21 (stereo unspecified) |  | -2.33
Oc1[nH]c2ccc(Br)cc2c1N=NC(=S)NCC1CCCO1 (stereo unspecified) |  | 1.16
O=C1NC(=NCc2ccccc2)S/C1=C/c1ccc(O)cc1 | 23.1 µM (active) | 
CO/C=C\C=C/c1nnn(-c2ccc(Cl)cc2)n1 |  | -1.16
O=[N+]([O-])c1cc([N+](=O)[O-])c2cc3ccccc3nc2c1 |  | -4.96
CC(C)N(Cc1cc2ccccc2[nH]c1=O)C(=O)C1CCCCC1 |  | 0.306
O=C(NC(=S)N1CCCCCC1)c1ccccc1Cl |  | 0.306
Cc1ccc(CNc2ccc(O)cc2)cc1 |  | 0.153
COc1ccc(N2C(=O)C(CC(=O)Nc3ccc(Cl)cc3)N(NC(=O)c3cccc(F)c3)C2=S)cc1 (stereo unspecified) |  | 0.306
Cc1ccc(S(=O)(=O)N2CCN(C(C)C(=O)NCC(C)c3ccccc3)CC2)cc1 (stereo unspecified) |  | -1.16
CCCN=C1N(CC)C[C@@H]2[C@@H]3C(=O)N(C)C(=O)[C@@H]3[C@](CC)(C(=O)OC)N12 |  | 0
CC(=O)Oc1ccc2cc(-c3ccccc3)c(=O)oc2c1 |  | 0.306
C=CC[n+]1c(-c2ccc(C)cc2)csc1NNC(=O)Nc1ccccc1 |  | 0.306
COc1cc(/C=N/Nc2ccc(F)cc2F)cc(OC)c1O |  | 0
CCOc1ccc(CC(=O)Nc2ccc(S(=O)(=O)Nc3cc(C)on3)cc2)cc1OCC |  | -1.16

Structure (SMILES) | Potency | activation [%]
COc1cc(/C=N/NC(=O)c2cncc(Br)c2)cc([N+](=O)[O-])c1O |  | 0
Cc1cc(C)nc(-n2nc(C)cc2NC(=O)CNC2CCCCC2)n1 |  | 1.16
CCN(CC)S(=O)(=O)c1ccc(N=Nc2c(C)[nH]n(C(N)=S)c2=O)cc1 |  | -1.01
C=CCn1nc([N+](=O)[O-])nc1Sc1cccc2cccnc12 |  | 1.16
Oc1ccc(/C=N/NC(=S)NC2CC3CCC2C3)cc1 (stereo unspecified) |  | 7.28
O=C(NCCN1CCOCC1)c1ccccc1Cl | 20.6 µM (active) | 
COc1ccc(NC(=O)C(=O)NCC(c2ccco2)N2CCc3ccccc32)cc1 (stereo unspecified) |  | -1.16
C=C(C)c1cccc(C(C)(C)NC(=O)NC2CCN(Cc3ccccc3)CC2)c1 |  | 0.306
CNc1cc(C)nc(-n2nc(C)cc2C)n1 |  | -2.33
C[C@@H](NC(=O)c1coc(=O)c(Br)c1)c1ccccc1 |  | 1.16
COc1ccc(NC(=O)c2cc3c(-c4ccc(OC)c(OC)c4)nn(C)c3s2)cc1OC |  | 0
O=C(N/N=C/c1cn(-c2ccccc2)nc1-c1cc2ccccc2o1)c1cccnc1 |  | -2.33
Cn1c(O)c(/C=N/NC(=O)c2cc3ccccc3cc2O)c2ccccc21 |  | -4.96
CC/C(=N\NC(=S)NC(C)C)c1ccc(OC)c(OC)c1 | 23.1 µM (active) | 
O=C(NCCN1CCOCC1)c1cc(Br)ccc1Cl |  | -1.16
CC(=C/c1ccccc1)/C=N/n1c(C)n[nH]c1=S | 25.9 µM (active) | 
S=c1nc2ccccc2c2nc(-c3ccccc3)[nH]n12 | 18.4 µM (active) | 
C[C@H](CO)N1C[C@H](C)[C@@H](CN(C)Cc2ccccc2)Oc2c(NC(=O)Cc3ccccc3)cccc2C1=O |  | 0.306
N#C/C(=C\c1cccc(O)c1)c1nc2ccccc2o1 | 6.51 µM (active) | 
C/C(=N\NC(=S)NC(C)C)c1ccc(Cl)s1 |  | -0.153
O=C(NCC1CCCO1)c1ccc(CS(=O)(=O)c2ccc(Br)cc2)o1 (stereo unspecified) |  | -1.01
FC(F)(F)c1cc(Nc2ccccc2)nc(-c2ccccn2)n1 | 18.4 µM (active) | 

Structure (SMILES) | Potency | activation [%]
Cc1cc(C)n(-c2nc(NC(C)C)nc(NC(C)C)n2)n1 |  | 1.16
CCNC(=S)N/N=C(\C)c1cccc(OC)c1 |  | -1.16
CCOC(=O)C1=C(C)N(c2ccc(C)cc2)C(=O)/C1=C\c1ccc(O)c(OC)c1 | 18.4 µM (active) | 
COc1cnc(-c2ccccn2)nc1Oc1ccccc1 | 29.1 µM (active) | 
COc1ccc(C(C)NC(=O)c2ccc(Br)cc2)cc1OC (stereo unspecified) |  | 4.96
C=CCNC(=S)Nc1cc(C)ccn1 |  | 0.306
Cc1cc(C)n(-c2nc(NC(C)(C)C)nc(NC(C)(C)C)n2)n1 |  | -1.01
Cn1c(CNC(=O)c2ccccc2F)nnc1SCC(=O)c1ccccc1 |  | -1.16
O=C(C[C@H]1C[C@H](C(=O)N2CCCCC2)[C@@]2(CCc3ccccc3)c3[nH]c4cc(-c5ccco5)ccc4c3CCN2C1=O)NCCC1=CCCCC1 |  | 0.306
CC(=O)Nc1ccc(Nc2cc(C)nc3c(-c4ccccc4)c(C)nn23)cc1 |  | 2.33
CCCC1(C(=O)OCC)NC(c2ccc(OC)cc2OC)C2C(=O)N(c3ccc4c(c3)OCCO4)C(=O)C21 (stereo unspecified) |  | 0.306
COc1ccc(-c2c(-c3ccccc3)c(C(=O)C(=O)NCCCN(C)C)n3ccc4cc(OC)c(OC)cc4c23)cc1OC |  | -1.16
COc1ccccc1NS(=O)(=O)c1cc(NC(=O)CNC(=O)c2ccc(C)s2)ccc1Cl |  | 0.306
CC(C)c1ccc(NC(=S)Nc2ccc3cn[nH]c3c2)cc1 |  | 0.306
COc1cc(OC)c(NS(=O)(=O)c2cc(C(=O)OC(C)C(=O)NC3CC3)c(Cl)cc2Cl)cc1Cl (stereo unspecified) |  | 0
COCCCN=C1NN=C(c2cc(C)n(-c3ccccc3)c2C)CS1 |  | 5.81
COc1cccc(/C=N/Nc2ncc(C(F)(F)F)cc2Cl)c1O | 25.9 µM (active) | 
COc1cccc(C2CC3(CC(C)(C)NC(=S)N3)Oc3cc(O)ccc32)c1 (stereo unspecified) |  | -2.33
N/C(=C\C(=O)c1cc(Cl)ccc1O)C(Cl)(Cl)Cl | 23.1 µM (active) | 
COc1cc(/C=C2\CC/C(=C\c3ccc(OCCO)c(OC)c3)C2=O)ccc1OCCO | 18.4 µM (active) | 
CCNc1nc(NCC)nc(-n2nc(C)cc2C)n1 |  | 9.76
O=C(Oc1c(-c2ccco2)oc2ccccc2c1=O)c1cccnc1 | 32.6 µM (active) | 
